MARV entry inh: blocks Marburg virus binding to or entry into cells | Potency, µM (doses to about 37.8 µM), for inactives: top-dose activity change, negative = inhibition, most hits filed as inhibitors | actives 1.8% (n = 300,000) | AID 540276 | Marburg virus pseudotyped entry inhibition, cell reporter; calls by dose curve; tested in HEK293 cells; further: potency means the concentration at half of the fitted maximal effect
HCMV inh: human cytomegalovirus inhibition; HFF cells, HCMV-luciferase reporter, 72 h; stronger effect = lower value; activity change, negative = inhibition, % at 57.5 µM; actives 4.5% (n = 410,000); AID 1259415; in the data active means activity change below about -60%; inconclusive means no clear call, values can overlap the other calls; inactive means above about -39%
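HFF cells seeded 16 h at 37C, treated with compounds, infected with luciferase-reporter HCMV at MOI 1 PFU/cell; luciferase read at 72 h post infection, normalized to buffer-only and Salinomycin controls.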
Lassa entry inh: inhibitors of Lassa virus binding or cell entry; Lassa virus pseudotype entry inhibition, cell reporter; Potency, µM (doses to about 37.9 µM), for inactives: at the highest dose activity change, negative = inhibition, most hits filed as inhibitors; actives 1.2% (n = 300,000); AID 540256; calls by dose curve; tested in HEK293 cells; further: potency means the concentration at half of the fitted maximal effect; nearly all actives have a fitted effect of over 50% in size
HCV inhibitor: inhibitors of hepatitis C virus infection. Huh7.5.1 HCVcc-Cre infection, luciferase reporter, 44 h. Potency, µM (top dose mostly 41.8 µM), for the others: top-dose activity change, negative = inhibition, usual class: inhibitors. actives 3.4% (n = 340,000); active means well fitted inhibition curve with a large enough effect; inconclusive means small, poorly fitted or top-dose-only effect, or another doubt; inactive means no such curve, though single readings can be large or run the other way; further: potency means the concentration at half of the fitted maximal effect
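HCVcc-Cre virus at an moi near 0.5 was added right after compound to cells cultured 4 h from seeding (1,000 cells/well). Luciferase activity was determined 44 h later, 15 min after substrate addition at RT.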
FMDV antiviral: blocks foot and mouth disease virus. FMDV antiviral cell-based qHTS. Potency, µM (titrated, usually from 57.9 µM), for inactives: at the top dose activity change, negative = inhibition, most hits filed as inhibitors. actives 1.2% (n = 410,000). AID 1159524; calls by dose curve; tested in HEK293T cells; further: read-out not given here; potency means the concentration at half of the fitted maximal effect; nearly all actives have a fitted effect of over 45% in size
* marks the source's active call; other numbers are inactive results; ? = inconclusive; / = not tested or not shown; ! = not confirmed by another sample; [ ] = remark or other dose. An excerpt weighted towards active compounds, which were near 7.9% of everything screened. On the % scale 0 is the no-effect control and ±100 the full control effect.

SMILES	MARV entry inh	HCMV inh	Lassa entry inh	HCV inhibitor	FMDV antiviral
CC(=O)c1ccc(Nc2cc(C)nc3c(C)cccc23)cc1	/	-6	/	-23%	43%
COc1cccc(-c2cc(NC=O)c3ncc(-c4cccc(C(=O)NCCN(C)C)c4)n3c2)c1	/	-33	/	/	-16%
CCOC(=O)NNC1CC(=O)N(c2ccccc2)C1=O (centres undefined)	15%	-3	7%	9%	-16%
COc1ccc(-c2nc3cnc(OC)nc3n(-c3ccc(OC)cc3)c2=O)cc1	/	/	/	/	6%
CCCCN(CC)CCCNC(=O)c1csc2c1CCCCC2	?	?	-25%	35µM*	?
COc1ccc(C(=O)Nc2nnc(S(=O)(=O)N3CCCc4ccccc43)s2)cc1	/	34	14%[46.1 µM]	/	43%
COc1ccc(-n2nc(C(=O)NCC(=O)NC3CCCC(C)C3C)c3ccccc3c2=O)cc1 (centres undefined)	?	9	?	?	-22%
CCOC(=O)c1c(CN(C)C)oc2cc(CN(C)C)c(O)c(CSc3ccccc3)c12	10µM*	-4	-10%	-22%	-20%
CSc1cccc(NC(=O)C2CCCN(c3ncnc4c3nc3n4CCCCC3)C2)c1 (centres undefined)	/	?	/	22µM*	?
CSC(=NC#N)N1CCN(c2cccc(Cl)c2)CC1	9%	-67*	5%	9%	-20%
COc1ccc2c(c1)C(n1c(C)ccc1C)C(=O)N2Cc1ccc(C(F)(F)F)cc1 (centres undefined)	/	14	/	/	/
C/C=C/c1ccc(OCC(O)CNCCc2ccc(OC)cc2)c(OC)c1 (centres undefined)	/	?	/	?	-27%
Cc1cc(C)c(C)c(S(=O)(=O)N2CCN(c3ncnc4ccccc34)CC2)c1C	/	?	/	2.5µM*	16µM*
CCOC(=O)C1CCCN(S(=O)(=O)c2cc(-c3onc(C)c3C)ccc2OC)C1 (centres undefined)	/	-7	?	/	0%
CCn1nc(NC(=O)c2cccs2)c2cc3ccccc3nc21	/	-14	/	25µM*	-14%
Cc1cnc(CNc2ncnc3ccc(-c4ccoc4)cc23)cn1	/	/	/	/	-2%
COc1ccc(/C=C/C(=O)Nc2cccc(F)c2)cc1S(=O)(=O)N1CCOCC1	?	?	5.6µM*	10µM*	35µM*
Cc1cc(C)cc(NC(=O)c2cnn(-c3ccc(C)c(C)c3)c2C2CCNCC2)c1	/	-93*	?	/	-17%
CC1CN(S(=O)(=O)c2cccc(-c3cn4ccccc4n3)c2)CC(C)O1 (centres undefined)	?	-86*	?	?	/
O=C1[C@H](Cc2ccccc2)NCCCC[C@@H](c2ccc(Cl)cc2)N1Cc1ccccc1	/	0	/	19%	0%
CC(C)=CCC/C(C)=C/CO/N=C1\C[C@@H](O)[C@@H](O)[C@@H]2[C@@H]3C(=O)N(Cc4ccccc4)C(=O)[C@@H]3CC[C@H]12	3%[14.2 µM]	/	/	/	/
O=c1c2ccccc2nc2n1C(CSCc1ccc(Cl)cc1Cl)CS2 (centres undefined)	?	-31	-26%	-4%	18µM*
CC1C=C2OC(N)=C(C#N)C(c3ccncc3)C2C(=O)N1CCN(C)C (centres undefined)	1%	/	/	/	/
COc1cc(C(=O)Nc2cc(OC)c(OC)c(OC)c2)ccc1OCc1c(C)noc1C	5%	277	-20%	11µM*	-21%
CC1CCC2(CC1)NC(=O)N(CC(=O)NC(C)c1ccc(F)c(F)c1)C2=O (centres undefined)	/	0	/	0%	-14%
SMILES	MARV entry inh	HCMV inh	Lassa entry inh	HCV inhibitor	FMDV antiviral
CN(CCc1ccccc1)C(CCc1ccccc1)C(=O)Nc1ccc2c(c1)OCCO2 (centres undefined)	/	1	/	/	7%
Cc1nc([N+](=O)[O-])c(C(=O)OCc2ccccc2Br)n1C	-10%[46.1 µM]	-35	?	-10%	-19%
COc1cccc(C(=O)NCCC(=O)NCc2cc(=O)n(C)c(=O)n2C)c1	/	-1	/	10%	28%
Cc1ccccc1NC(=O)c1cccc(S(=O)(=O)N2CCCCC2)c1	-13%[46.1 µM]	1	-6%	0%	8%
COc1ccccc1N1CCN(c2ncc3c(n2)CCN(Cc2ccccc2F)C3)CC1	/	1	13%[46.1 µM]	/	-12%
Cc1c(/C=C/C(=O)c2ccc(C(C)C)cc2)cnn1C	14%[46.1 µM]	-87*	?	32µM*	-1%
CC(c1ccccc1)N1CCn2c(nc3cc(NC(=O)c4cccs4)ccc32)C1 (centres undefined)	-30%	-73*	-17%	10µM*	/
COc1ccc(N2CCN(C(c3cc(OC)ccc3OC)c3nnnn3Cc3ccco3)CC2)cc1 (centres undefined)	10µM*!	-33	?	12%	22%
CC1=C(C(=O)N(C(C)C)C(C)C)CC(CC(=O)NCCCCc2ccccc2)C(=O)N1Cc1ccc(C(C)(C)C)cc1 (centres undefined)	/	-105*	/	/	?
CC(=O)c1ccc(-c2ccc(C(=O)Nc3nc(-c4ccccn4)cs3)o2)cc1	/	84	/	2.5µM*	-4%
CCN(CC)S(=O)(=O)c1ccc(N/N=C/c2ccc(O)cc2)nc1	?	?	3%[46.1 µM]	8%	13%
Cc1nn(-c2ccccc2)c2c1N(CCCC(=O)NCc1ccc(OC(C)C)cc1)C(=O)CS2	/	?	?	/	0%
Cc1cccc(/C=N/NC(=O)Cc2ccc(Cl)cc2)c1O	/	-89*	/	13µM*	15%
CCC1CN(CCNC(=O)c2ccc3c(c2)OCCO3)Cc2cc(OC)ccc2O1 (centres undefined)	/	/	/	/	8%
CCCCNC(=O)C[C@@H]1C[C@@]2(C(=O)OCC)CCCC=C2N(Cc2ccccc2)C1=O	/	-3	/	/	19%
COC(=O)c1ccc(C2c3[nH]c4ccccc4c3C[C@H]3C(=O)N(C4CCN(Cc5ccccc5)CC4)CC(=O)N23)cc1 (some centres undefined)	/	-1	/	10µM*	0%
COCC(=O)N1[C@@H]2Cn3c(ccc(Br)c3=O)[C@H]1[C@@H](C(=O)OC)[C@@H]2CO	/	-8	/	/	/
COC(=O)c1ccc(OC(=O)c2ccccc2F)cc1	-11%	?	-11%	-3%	/
CCOC(=O)c1sc(N2C(=O)c3oc4cc(C)c(C)cc4c(=O)c3C2c2ccc(C)cc2)nc1C (centres undefined)	20%[46.1 µM]	-111*	-1%[46.1 µM]	/	-6%
COc1cccc(NC(=O)c2ccc(-c3nc(COc4ccc(C)cc4)c(C)o3)cc2)c1	/	17	?	/	0%
NC(=S)N/N=C/c1ccc(-n2nncc2-c2ccc(Cl)cc2)cc1	?	/	11µM*	13µM*	-28%
COc1ccccc1CNCC(=O)Nc1cc(S(=O)(=O)N2CCOCC2)ccc1Cl	?	-21	?	?	25µM*

High-throughput results deposited in PubChem by National Center for Advancing Translational Sciences (NCATS).
